Laboratory results reported in PubChem BioAssay (EPA / NIEHS).
Records with an inconclusive call do not appear. Calls of active or inactive are those of the source. Rule for the calls: active = hit-call score of the fitted dose curve at least 0.9, where 1 is the maximum; inconclusive = response in the unintended direction; inactive = score below 0.9.

target: human Vitamin D Receptor (VDR), VDR (gene 7421) (UniProt P11473); assay: ATG_VDR_TRANS: Attagene TRANS-FACTORIAL HepG2 Assay for human Vitamin D Receptor (VDR) (AID 2283022)
Sequence (P11473 whole entry, looked up, the tested form may be a part): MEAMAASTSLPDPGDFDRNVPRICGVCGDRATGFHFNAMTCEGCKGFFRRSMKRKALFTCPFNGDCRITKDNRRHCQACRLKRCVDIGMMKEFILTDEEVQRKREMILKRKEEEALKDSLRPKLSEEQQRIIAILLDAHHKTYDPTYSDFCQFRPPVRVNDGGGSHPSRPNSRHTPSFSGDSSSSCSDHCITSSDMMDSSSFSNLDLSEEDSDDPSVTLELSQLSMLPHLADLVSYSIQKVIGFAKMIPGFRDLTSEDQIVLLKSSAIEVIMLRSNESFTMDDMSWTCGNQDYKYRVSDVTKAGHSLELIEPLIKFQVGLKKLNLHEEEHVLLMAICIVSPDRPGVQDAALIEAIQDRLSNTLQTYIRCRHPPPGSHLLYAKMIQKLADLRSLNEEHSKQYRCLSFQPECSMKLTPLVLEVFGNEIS
How it was run: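 HepG2 cells were transiently transfected with GAL4-UAS reporter units and a chimeric VDR-Gal4 construct, then dosed for 24 hours. Reporter mRNA was quantified by RT-PCR, fluorescent labeling, HpaI digestion and capillary electrophoresis; gain of signal analysed vs DMSO.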

| SMILES | outcome |
| --- | --- |
| CCCCN(CCCC)CCCCCCN(CCCC)CCCC | inactive |
| CC1=CC[C@@H]2C[C@H]1C2(C)C | inactive |
| CCCCCCCC(=O)N(C)C | inactive |
| CCCC1CCOC(C)S1 (configuration not stated) | inactive |
| Cc1ccccc1S | inactive |
| NC(=O)c1cccnc1 | inactive |
| CC1(C)CC(=O)CC(C)(C)N1 | inactive |
| CN(C)C(=O)Nc1ccccc1 | inactive |
| CCc1cccc(O)c1 | inactive |
| CCCC1CCC(=O)CC1 | inactive |
| COc1ccc2[nH]cc(CCNC(C)=O)c2c1 | inactive |
| C=C(C)C(=O)OCCN(C)C | inactive |
| C=CC(C)CCCC(C)(C)O (configuration not stated) | inactive |
| CC(=O)C1=C(C)[C@@H]2C[C@@]3(C1)[C@H](C)CC[C@H]3C2(C)C | inactive |
| O=[N+]([O-])c1cc(N(CCO)CCO)ccc1NCCO | inactive |
| Nc1cc([N+](=O)[O-])ccc1C(=O)O | inactive |
| COc1ccc(OC)cc1 | inactive |
| Cc1ccncc1 | inactive |
| CCC(C)(C)c1cc(O)c(C(C)(C)CC)cc1O | inactive |

| SMILES | outcome |
| --- | --- |
| CC1=C(C=O)C(C)(C)CCC1 | inactive |
| CCCCOCCOC(=O)c1ccccc1C(=O)OCCOCCCC | inactive |
| NC(=O)c1cnccn1 | inactive |
| O=C(O)c1cccc(Cl)n1 | inactive |
| C=CC(C)(CCC=C(C)C)OC(=O)CC (configuration not stated) | inactive |
| CCCCCCCCOC(C)=O | inactive |
| Brc1cc(Br)cc(Br)c1 | inactive |
| CC(=O)c1cccnc1 | inactive |
| COc1ccc(N)c(C)c1 | inactive |
| CCCCCCOC(C)=O | inactive |
| [Cl][Dy]([Cl])[Cl] | inactive |
| C=CCCCCCCCCC(=O)OCC | inactive |
| CC(=O)CCc1ccc(O)cc1 | inactive |
| C=COCC1CCC(COC=C)CC1 (configuration not stated) | inactive |
| CCOC(=O)COC(=O)c1ccccc1C(=O)OCC | inactive |
| O=S(=O)(O)CCCN1CCOCC1 | inactive |
| CC(C)CCOC(=O)CC(C)C | inactive |
| COC(=O)C(C)Oc1ccc(Oc2ncc(C(F)(F)F)cc2Cl)cc1 (configuration not stated) | inactive |
